Changes are numbered by the printed parent chain.

From article PMC5700166 come the findings set out here.

Common to all, as to experiment: protein-binding microarray (PBM); PBM: ~300 nM protein, 6 mM HEPES pH 7.8, 80 mM KCl, 0.5 mM EDTA, 0.5 mM EGTA, 6% glycerol, 35 ng/ul poly-dIdC, 1% milk, 1 h, room temperature; Ap Aiptasia and Nv Nematostella (sea anemones) / Co Capsaspora / Aq Amphimedon (sponge) / Dm Drosophila / Hu human; RHD is the Rel homology domain; high values mean tight binding
Holding throughout (conditions): dsDNA, one strand shown

The target of experiment [1] is T1, GST-Ap-NF-kB RHD (Exaiptasia pallida (Aiptasia), UniProt A0A913YAJ5 2-422).
T1 sequence: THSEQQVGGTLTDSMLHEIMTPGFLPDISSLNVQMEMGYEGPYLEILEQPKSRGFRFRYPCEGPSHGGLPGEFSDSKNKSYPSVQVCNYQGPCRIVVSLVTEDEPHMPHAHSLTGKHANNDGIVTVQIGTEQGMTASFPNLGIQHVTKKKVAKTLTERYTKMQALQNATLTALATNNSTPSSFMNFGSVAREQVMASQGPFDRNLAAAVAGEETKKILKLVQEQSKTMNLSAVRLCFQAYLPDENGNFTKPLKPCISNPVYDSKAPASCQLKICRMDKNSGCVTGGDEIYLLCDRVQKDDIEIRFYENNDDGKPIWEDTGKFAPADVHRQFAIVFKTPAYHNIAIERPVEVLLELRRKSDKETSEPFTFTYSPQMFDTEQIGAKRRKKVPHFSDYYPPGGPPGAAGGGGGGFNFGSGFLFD

The target of experiment [2] is T2, GST-Nv-NF-kB (Cys allele) (Nematostella vectensis, UniProt E5G601 2-411).
T2 sequence: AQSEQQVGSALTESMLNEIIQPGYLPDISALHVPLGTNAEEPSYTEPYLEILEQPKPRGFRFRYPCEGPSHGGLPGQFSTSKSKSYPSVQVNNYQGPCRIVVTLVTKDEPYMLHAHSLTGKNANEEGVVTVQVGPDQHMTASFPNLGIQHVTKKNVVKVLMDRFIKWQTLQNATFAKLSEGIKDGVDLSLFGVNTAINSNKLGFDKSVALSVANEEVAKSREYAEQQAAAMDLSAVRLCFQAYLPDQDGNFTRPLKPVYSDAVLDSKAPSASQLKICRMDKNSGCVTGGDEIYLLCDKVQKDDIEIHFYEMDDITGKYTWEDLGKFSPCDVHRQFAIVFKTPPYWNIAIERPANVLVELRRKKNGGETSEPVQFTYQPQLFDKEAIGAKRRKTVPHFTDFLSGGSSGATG

Experiment [3] deals with T3, GST-Nv-NF-kB (Ser allele) (Nematostella vectensis, UniProt A7UNT2 2-411).
T3 sequence: T2 sequence with Q21R, C66S, S207N, E215Q, V217A, E225K, A268E, D399E

Experiment [4] concerns the target T4, GST-Co-NF-kB (Capsaspora owczarzaki, UniProt F1ARL5 200-546).
T4 sequence: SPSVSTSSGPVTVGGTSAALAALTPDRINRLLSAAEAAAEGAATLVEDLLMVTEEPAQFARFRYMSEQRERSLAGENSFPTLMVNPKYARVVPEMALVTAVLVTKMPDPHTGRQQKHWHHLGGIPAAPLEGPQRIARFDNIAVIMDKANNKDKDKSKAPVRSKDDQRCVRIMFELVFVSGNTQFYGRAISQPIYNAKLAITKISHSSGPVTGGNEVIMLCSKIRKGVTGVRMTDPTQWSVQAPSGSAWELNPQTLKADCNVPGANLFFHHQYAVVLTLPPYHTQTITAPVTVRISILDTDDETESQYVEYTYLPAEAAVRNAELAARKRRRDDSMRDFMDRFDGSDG

The target in experiment [5] is T5, GST-Dm-Relish (Drosophila melanogaster, UniProt Q94527 99-473).
T5 sequence: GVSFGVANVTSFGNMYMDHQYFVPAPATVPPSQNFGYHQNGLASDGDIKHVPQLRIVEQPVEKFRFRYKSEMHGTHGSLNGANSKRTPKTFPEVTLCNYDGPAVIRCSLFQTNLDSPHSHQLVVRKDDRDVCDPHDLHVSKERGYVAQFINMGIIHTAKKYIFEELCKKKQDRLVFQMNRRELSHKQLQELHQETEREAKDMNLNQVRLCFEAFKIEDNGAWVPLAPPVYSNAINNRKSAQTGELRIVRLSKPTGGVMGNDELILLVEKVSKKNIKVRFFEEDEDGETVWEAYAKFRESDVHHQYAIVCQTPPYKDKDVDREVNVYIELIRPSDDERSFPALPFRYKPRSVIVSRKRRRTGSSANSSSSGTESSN

The target of experiment [6] is T6, GST-Aq-NF-kB (Amphimedon queenslandica, UniProt A9Y5G7 2-389).
T6 sequence: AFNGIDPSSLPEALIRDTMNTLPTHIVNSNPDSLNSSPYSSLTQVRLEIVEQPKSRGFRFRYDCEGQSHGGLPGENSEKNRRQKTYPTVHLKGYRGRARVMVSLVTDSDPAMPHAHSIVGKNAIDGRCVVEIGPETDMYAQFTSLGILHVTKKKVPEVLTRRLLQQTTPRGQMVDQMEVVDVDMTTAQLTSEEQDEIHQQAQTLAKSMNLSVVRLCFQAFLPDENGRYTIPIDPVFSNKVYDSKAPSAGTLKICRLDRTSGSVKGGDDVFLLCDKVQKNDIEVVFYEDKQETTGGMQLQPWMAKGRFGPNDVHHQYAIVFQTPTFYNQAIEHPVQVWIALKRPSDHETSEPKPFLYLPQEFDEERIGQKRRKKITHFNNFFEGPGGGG

Experiment [7] addresses GST-Hu-p50 (Homo sapiens, UniProt P19838 7-356).

Sequence of GST-Hu-p50 (P19838 7-356): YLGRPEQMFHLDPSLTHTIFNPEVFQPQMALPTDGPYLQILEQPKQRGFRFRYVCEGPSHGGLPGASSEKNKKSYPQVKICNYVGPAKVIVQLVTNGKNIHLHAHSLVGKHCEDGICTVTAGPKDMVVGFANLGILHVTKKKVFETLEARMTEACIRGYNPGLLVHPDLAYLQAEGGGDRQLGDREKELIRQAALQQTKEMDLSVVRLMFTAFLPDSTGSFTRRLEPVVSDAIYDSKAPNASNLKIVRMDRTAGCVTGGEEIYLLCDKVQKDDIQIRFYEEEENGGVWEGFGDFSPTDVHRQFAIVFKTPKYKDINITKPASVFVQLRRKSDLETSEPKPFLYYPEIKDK

On to “CCGATTAACATCAGGATTGTCCCTGATGTTAATCGGGTCTTGATTCGCTTGACGCTGCTG”, for which the binding signal in experiment [1] came out at 2.96 z-score; in experiment [2], 3.96 z-score; in experiment [3] it was 2.92 z-score; in experiment [4] it was 1.06 z-score; in experiment [5], 1.57 z-score; in experiment [6], 5.51 z-score. In experiment [7], this sequence showed a binding signal of 2.84 z-score.

With “CCGATTAACATCAAAGTCTCCCCTGATGTTAATCGGGTCTTGATTCGCTTGACGCTGCTG”, the binding signal in experiment [1] was 5.38 z-score; in experiment [2] it was 4.52 z-score; in experiment [3], 5.65 z-score; in experiment [4], 7.88 z-score; in experiment [5], 1.57 z-score; in experiment [6], 3.98 z-score. For the same sequence, the binding signal in experiment [7] amounted to 3.28 z-score.

Turning to “CCGATTAACATCAGGATACCCCCTGATGTTAATCGGGTCTTGATTCGCTTGACGCTGCTG”, the binding signal in experiment [1] was found to be 7.7 z-score; in experiment [2] it was 4.68 z-score; in experiment [3] it was 4.35 z-score; in experiment [4] it was 4.59 z-score; in experiment [5], 5.79 z-score; in experiment [6], 6.35 z-score. Besides, in experiment [7], the binding signal is 5.02 z-score.

For “CCGATTAACATCAGGGGGAATTATGATGTTAATCGGGTCTTGATTCGCTTGACGCTGCTG”, the binding signal in experiment [1] is 7.99 z-score; in experiment [2] it was 9.53 z-score; in experiment [3], 10.6 z-score; in experiment [4], 9.25 z-score; in experiment [5], 7.03 z-score; in experiment [6] it was 7 z-score. The binding signal in experiment [7] stood at 7.24 z-score.

For the sequence “CCGATTAACATCAAGAAATCCCCTGATGTTAATCGGGTCTTGATTCGCTTGACGCTGCTG”, the binding signal is 9.62 z-score in experiment [1]; 11.5 z-score in experiment [2]; 12.5 z-score in experiment [3]; 4.27 z-score in experiment [4]; 9.61 z-score in experiment [5]; 7.7 z-score in experiment [6]. In experiment [7], the binding signal is 7.69 z-score.

In the case of “CCGATTAACATCAATTTTCCCACTGATGTTAATCGGGTCTTGATTCGCTTGACGCTGCTG”, the binding signal was 2.82 z-score in experiment [1]; 3.99 z-score in experiment [2]; 4.57 z-score in experiment [3]; 4.54 z-score in experiment [4]; 1.33 z-score in experiment [5]; 3.35 z-score in experiment [6]. Besides, the binding signal in experiment [7] worked out at 3.37 z-score.

In the case of “CCGATTAACATCAGGGAACACCCTGATGTTAATCGGGTCTTGATTCGCTTGACGCTGCTG”, the binding signal in experiment [1] is 5.03 z-score; in experiment [2], 4.73 z-score; in experiment [3], 1.87 z-score; in experiment [4] it was 2.35 z-score; in experiment [5], 8.18 z-score; in experiment [6], 7.15 z-score. In experiment [7], this sequence came in with a binding signal of 3.05 z-score.

Consider “CCGATTAACATCAAATTTCCCCCTGATGTTAATCGGGTCTTGATTCGCTTGACGCTGCTG”, for which the binding signal turned out to be 9.03 z-score in experiment [1]; 9.93 z-score in experiment [2]; 12.8 z-score in experiment [3]; 12.3 z-score in experiment [4]; 7.24 z-score in experiment [5]; 7.79 z-score in experiment [6]. For the same sequence, the binding signal in experiment [7] stood at 7.66 z-score.

For the sequence “CCGATTAACATCAAATTCCCAATTGATGTTAATCGGGTCTTGATTCGCTTGACGCTGCTG”, the binding signal in experiment [1] was determined as 1.09 z-score; in experiment [2], 3.19 z-score; in experiment [3], 3.78 z-score; in experiment [4], 2.62 z-score; in experiment [5] it was 3.56 z-score; in experiment [6] it was 2.06 z-score. Also, the binding signal in experiment [7] amounted to 2.67 z-score.

With “CCGATTAACATCAAAGTTTCCCCTGATGTTAATCGGGTCTTGATTCGCTTGACGCTGCTG”, the binding signal in experiment [1] stood at 7.96 z-score; in experiment [2], 9.57 z-score; in experiment [3], 12 z-score; in experiment [4] it was 10.6 z-score; in experiment [5], 5.37 z-score; in experiment [6], 7.26 z-score. Moreover, in experiment [7], the binding signal was 6.85 z-score.

On to “CCGATTAACATCACCCATTTCCCTGATGTTAATCGGGTCTTGATTCGCTTGACGCTGCTG”, for which the binding signal was 2.51 z-score in experiment [1]; 3.07 z-score in experiment [2]; 3.99 z-score in experiment [3]; 3 z-score in experiment [4]; 1.35 z-score in experiment [5]; 2.52 z-score in experiment [6]. Moreover, in experiment [7], the binding signal came out at 2.57 z-score.
